22 compounds from PubChem BioAssay (NCATS) can be followed below.

Results filed as inconclusive are left out. A number with no mark means an inactive call. Active and inactive are the calls of the source. Calls follow the shape of the dose curve; as a rule, active = well fitted curve in the direction sought with a large enough effect; inconclusive = small, poorly fitted or top-dose-only effect, or another doubt; inactive = no such curve, though single readings can be large; an effect the other way counts as inactive or inconclusive. Where a SMILES comes first, the peptide text is derived from it.

Assay [1] has as its target Calcium and integrin-binding protein 1 (Homo sapiens) (UniProt Q99828). Nature of the assay: Primary qHTS for Identification of Calcium Integrin Binding Protein 1 (CIB1) Competitor (AID 1508620).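 Also: GST tagged CIB1 binding a fluorescein labelled alphaIIb integrin peptide tracer; top concentration of the series differs between compounds.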 The conditions noted are these: CIB1-GST / FITC-alphaIIb peptide fluorescence polarization; series mostly up to 57.7 µM. The procedure, abridged: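 CIB1-GST (1 uM final) and compound incubated 15 min at room temperature before adding FITC-alphaIIb peptide tracer (100 nM final). Competition for binding read by fluorescence polarization (ex 480, em 540) after another 15 min at room temperature.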
(In general: Quantitative high-throughput screening tests each substance at several concentrations.)

The nature of assay [2]: Primary qHTS for inhibitors of nuclear receptor binding SET domain protein 2 (NSD2) in an isogenic RCH-ACV NSD2 p.E1099K mutant (9B) (AID 1645876). Also: nearly all actives have a fitted effect of over 70% in size. The conditions noted are these: RCH-ACV NSD2 E1099K (9B) viability, CellTiter-Glo, 72 h; series mostly up to 44.9 µM.
A short description of assay [3]: Primary qHTS for inhibitors of nuclear receptor binding SET domain protein 2 (NSD2) in an RCH-ACV wild type WT cells (2C) (AID 1645877). Also: nearly all actives have a fitted effect of over 70% in size. Also: potency is read from the fitted curve at half-maximal effect. The conditions noted are these: RCH-ACV (leukaemia line) NSD2 WT (2C) viability, CellTiter-Glo, 72 h; series mostly up to 44.9 µM.
% is scaled to controls: 0 for no effect and ±100 for the full control effect.

Calcium and integrin-binding protein 1 (Homo sapiens), sequence (Q99828 whole entry, looked up): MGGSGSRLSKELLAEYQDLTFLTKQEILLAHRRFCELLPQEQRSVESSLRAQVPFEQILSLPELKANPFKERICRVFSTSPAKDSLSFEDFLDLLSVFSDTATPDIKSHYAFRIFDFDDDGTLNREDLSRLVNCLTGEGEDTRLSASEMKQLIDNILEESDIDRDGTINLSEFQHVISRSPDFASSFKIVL

Turning to `C[C@H]1[C@H](C)CC[C@]2(C(=O)O)CC[C@]3(C)C(=CCC4[C@@]5(C)C[C@@H](O)[C@H](O)C(C)(C)C5CC[C@]43C)[C@H]12` (stereo partly specified), the Potency entry in assay [1], in assay [2] and in assay [3] was “inactive” each time.

Take `COc1ccc(/C=C/C(=O)O[C@@H]2[C@@H](O)[C@@H](O)[C@H](O[C@H]3[C@@H]4C=CO[C@@H](O[C@@H]5O[C@H](CO)[C@@H](O)[C@H](O)[C@H]5O)[C@@H]4[C@@]4(CO)O[C@@H]34)O[C@H]2C)cc1`: the Potency result in assay [1], in assay [2] and in assay [3] was “inactive” each time.

As for `CCC1=C(C)C(=O)C(C)CC12C(=O)CCC2C(=O)O` (stereo unspecified), the Potency entry in assay [1], in assay [2] and in assay [3] was “inactive” each time.

Take `CC1=CC(=O)[C@]2(O[C@@H]3O[C@@H](C)[C@H](O)[C@@H](O)[C@H]3O)C=CO[C@@H](O[C@@H]3O[C@H](CO)[C@@H](O)[C@H](O)[C@H]3O)[C@H]12`: the Potency entry in assay [1], in assay [2] and in assay [3] was “inactive” in each case.

Take `CC(=O)NC(Cc1ccccc1)C(=O)NC(C(=O)O)C(C)C` (stereo not drawn) (Ac-Phe-Val-OH; configuration not given here): the Potency entry in assay [1], in assay [2] and in assay [3] was “inactive” throughout.

In the case of `COc1cc(C(O)C2COC(c3ccc(OC4OC(CO)C(O)C(O)C4O)c(OC)c3)C2CO)ccc1O` (stereo unspecified), the Potency entry in assay [1], in assay [2] and in assay [3] was “inactive” in each case.

As to `COC(=O)C1=COC(O[C@@H]2O[C@H](CO)[C@@H](O)[C@H](O)[C@H]2O)[C@@H]2[C@@](C)(O)[C@@H](OC(=O)/C=C/c3ccccc3)C[C@]12O` (stereo partly specified), the Potency result in assay [1], in assay [2] and in assay [3] was “inactive” throughout.

With `OC[C@@]1(O)CO[C@H](OC[C@H]2O[C@@H](OC(CCCCc3ccc(O)cc3)CCc3ccc(O)cc3)[C@H](O)[C@@H](O)[C@@H]2O)[C@@H]1O` (stereo partly specified), the Potency entry in assay [1], in assay [2] and in assay [3] was “inactive” each time.

For the compound `CC1=CC(=O)CC(C)(C)[C@@]1(O)/C=C/C(C)O[C@@H]1O[C@H](CO)[C@@H](O)[C@H](O)[C@H]1O` (stereo partly specified), the Potency entry in assay [1], in assay [2] and in assay [3] was “inactive” in each case.

Consider `C=C1CC23CC1CCC2C12OC(=O)C(C)(C(O)CC1O)C2C3C(=O)O` (stereo unspecified), for which the Potency entry in assay [1], in assay [2] and in assay [3] was “inactive” each time.

As to `CC1CC(O)/C=C/C(O)/C=C\C(=O)O1` (stereo unspecified), the Potency entry in assay [1], in assay [2] and in assay [3] was “inactive” each time.

For the compound `CC(=O)c1[nH]cc(CCC(=O)O)c1CC(=O)O`, the Potency result in assay [1], in assay [2] and in assay [3] was “inactive” each time.

Take `CC1(C)CCC[C@]2(C)C1CC=C(CO)[C@H]2CC/C(=C/CO)CO` (stereo partly specified): the Potency result in assay [1], in assay [2] and in assay [3] was “inactive” in each case.

Take `COc1cc(C(CO)CO[C@@H]2O[C@H](CO)[C@@H](O)[C@H](O)[C@H]2O)ccc1O` (stereo partly specified): the Potency result in assay [1], in assay [2] and in assay [3] was “inactive” in each case.

With `CC1=C2C(=O)C=C(CO)C2[C@H]2OC(=O)[C@H](C)[C@@H]2[C@@H](OC(=O)Cc2ccc(O)cc2)C1` (stereo partly specified), the Potency result in assay [1], in assay [2] and in assay [3] was “inactive” in each case.

For the compound `C[C@@H]1O[C@@H](O[C@H]2[C@@H]3C=CO[C@@H](O[C@@H]4O[C@H](CO)[C@@H](O)[C@H](O)[C@H]4O)[C@@H]3[C@@]3(CO)O[C@@H]23)[C@H](O)[C@H](OC(=O)/C=C/c2ccc(O)cc2)[C@H]1OC(=O)/C=C/c1ccc(O)cc1`, the Potency entry in assay [1], in assay [2] and in assay [3] was “inactive” each time.

Turning to `C[C@]1(OC(=O)/C=C/c2ccccc2)C[C@@H](O)[C@]2(O)C=CO[C@@H](O[C@@H]3O[C@H](CO)[C@@H](O)[C@H](O)[C@H]3O)[C@@H]21`, the Potency entry in assay [1], in assay [2] and in assay [3] was “inactive” throughout.

`C[C@]12CC/C(=N\OCC(=O)O)C=C1CC[C@@H]1[C@@H]2[C@@H](O)C[C@@]2(C)[C@H]1CC[C@]2(O)C(=O)CO`: the Potency entry in assay [1] and in assay [2] was “inactive” each time. In assay [3], the Potency was 9.16 µM (active).

Take `CSCC1OC(n2cnc3c(N)ncnc32)C(O)C1O` (stereo unspecified): the Potency entry in assay [1], in assay [2] and in assay [3] was “inactive” in each case.

As to `C/C=C(/C)C(=O)O[C@@H]1C[C@@H](OC(=O)/C(C)=C\C)[C@@]2(C)C3C(=O)C=C(C)C2C3C1(C)C`, the Potency result in assay [1], in assay [2] and in assay [3] was “inactive” in each case.

As for `CC1OC(OC2C(OC3C(O[C@H]4CC[C@@]5(C)C(CC[C@]6(C)C5CC=C5C7CC(C)(C)CC(O)[C@]7(C)CC[C@]56C)C4(C)C)OC(C(=O)O)C(O)C3O)OCC(O)C2O)C(O)C(O)C1O` (stereo partly specified), in assay [1], the Potency entry was “inactive”. The outcome in assay [2] is “inactive [at 9.23 µM]”. Further, the activity change, negative = cell killing in assay [3] was 4.8% [at 9.23 µM].

In the case of `NC(=O)[C@H](Cc1ccccc1)NC(=O)[C@H](CCCN=C(N)N)NC(=O)C12CC3CC(CC(C3)C1)C2`, the Potency entry in assay [1] was “inactive”. For the same compound, the activity change, negative = viability loss in assay [2] was -0.15% [at 9.23 µM]. In assay [3], the activity change, negative = cell killing is 0.0232% [at 9.23 µM].
